# The supplement of paper PMC8728848
# The entries come from a sample that favours the strongest signals as a whole.
# B1: Di AAL2 (Agrocybe aegerita) (protein)
# chain: MTSNVITQDLPIPVASRGFADIVGFGLDGVVIGRNAVNLQPFLAVKNFAQNAGGWLTTKHVRLIADTTGTGKGDIVGFGNAGVYVSVNNGKNTFADPPKMVIANFGYDAGGWRVEKHLRYLADIRKIGRADIIGFGEKGVLVSRNNGGLNFGPATLVLKDFGYDAGGWRLDRHLRFLADVTGNGHLDIVGFGDKHVFISRNNGDGTFAPAKSVIDNFCIDAGGWKIGDHPRFVADLTGDGTADIIGCGKAGCWVALNNGGGVFGQVKLVINDFGTDKGWQAAKHPRFIADLTGNGRGDVVGFGNAGVYVALNNGDGTFQSAKLVLKDFGVQQGWTVSKHRRFVVDLTGDGCADIIGFGEKETLVSYNDGKGNFGPVKALTNDFSFSGGKWAPETTVCWMANLDSSRHPAPAPMTSNVITQDLPIPVASRGFADIVGFGLDGVVIGRNAVNLQPFLAVKNFAQNAGGWLTTKHVRLIADTTGTGKGDIVGFGNAGVYVSVNNGKNTFADPPKMVIANFGYDAGGWRVEKHLRYLADIRKIGRADIIGFGEKGVLVSRNNGGLNFGPATLVLKDFGYDAGGWRLDRHLRFLADVTGNGHLDIVGFGDKHVFISRNNGDGTFAPAKSVIDNFCIDAGGWKIGDHPRFVADLTGDGTADIIGCGKAGCWVALNNGGGVFGQVKLVINDFGTDKGWQAAKHPRFIADLTGNGRGDVVGFGNAGVYVALNNGDGTFQSAKLVLKDFGVQQGWTVSKHRRFVVDLTGDGCADIIGFGEKETLVSYNDGKGNFGPVKALTNDFSFSGGKWAPETTVCWMANLDSSRH
# Tests used:
# Assay in all cases: glycan array binding signal (z-score within array); higher = stronger binding
# Details in all cases: glycan notation: IUPAC condensed, linker removed
# [1] = target: GlcNAc(b1-3)Gal(b1-4)GlcNAc(b1-3)Gal(b1-4)GlcNAc(b1-3)Gal(b1-4)GlcNAc(b1-3)Gal(b1-4)GlcNAc(b1-2)Man(a1-3)[GlcNAc(b1-3)Gal(b1-4)GlcNAc(b1-3)Gal(b1-4)GlcNAc(b1-3)Gal(b1-4)GlcNAc(b1-3)Gal(b1-4)GlcNAc(b1-2)Man(a1-6)]Man(b1-4)GlcNAc(b1-4)[Fuc(a1-6)]GlcNAc
# Procedure, shortened: (§1)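 Glycan array data were curated from 3228 arrays in the Consortium for Functional Glycomics database and kept only where the protein sequence was available. Glycan names were converted to IUPAC-condensed notation, and columns mapping to the same glycan were averaged. The binding signal is a within-array Z-score, averaged across arrays of the same protein sequence at different concentrations or buffers and across linkers. Negative Z-scores can be read as non-binding.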
# [2] = target: GlcNAc(b1-3)Gal(b1-4)GlcNAc(b1-3)Gal(b1-4)GlcNAc(b1-3)Gal(b1-4)GlcNAc(b1-3)Gal(b1-4)GlcNAc(b1-2)[GlcNAc(b1-3)Gal(b1-4)GlcNAc(b1-3)Gal(b1-4)GlcNAc(b1-3)Gal(b1-4)GlcNAc(b1-3)Gal(b1-4)GlcNAc(b1-6)]Man(a1-6)[GlcNAc(b1-3)Gal(b1-4)GlcNAc(b1-3)Gal(b1-4)GlcNAc(b1-3)Gal(b1-4)GlcNAc(b1-3)Gal(b1-4)GlcNAc(b1-2)Man(a1-3)]Man(b1-4)GlcNAc(b1-4)[Fuc(a1-6)]GlcNAc
# Procedure, shortened: as §1
# [3] = target: Man(a1-3)[Man(a1-6)]Man(a1-6)[Man(a1-3)]Man(b1-4)GlcNAc(b1-4)GlcNAc
# Procedure, shortened: as §1
# [4] = target: Man(a1-3)[Man(a1-6)]Man(b1-4)GlcNAc(b1-4)[Fuc(a1-6)]GlcNAc
# Procedure, shortened: as §1
# [5] = target: Neu5Ac(a2-3)Gal(b1-3)[Neu5Ac(a2-6)]GlcNAc(b1-3)[Fuc(a1-3)[Gal(b1-4)]GlcNAc(b1-6)]Gal(b1-4)Glc
# Procedure, shortened: as §1
# [6] = target: Neu5Ac(a2-3)Gal(b1-4)GlcNAc(b1-6)GalNAc
# Procedure, shortened: as §1
# [7] = target: Neu5Ac(a2-3)Gal(b1-4)[Fuc(a1-3)]GlcNAc(b1-6)[Gal(b1-3)]GalNAc
# Procedure, shortened: as §1
# [8] = target: Neu5Ac(a2-3)[GalNAc(b1-4)]Gal(b1-4)GlcNAc(b1-3)GalNAc
# Procedure, shortened: as §1
# [9] = target: Neu5Ac(a2-6)Gal(b1-4)GlcNAc(b1-2)Man(a1-3)[GlcNAc(b1-4)][Neu5Ac(a2-6)Gal(b1-4)GlcNAc(b1-2)Man(a1-6)]Man(b1-4)GlcNAc(b1-4)GlcNAc
# Procedure, shortened: as §1
# [10] = target: Neu5Ac(a2-6)Gal(b1-4)GlcNAc(b1-3)[Neu5Ac(a2-6)Gal(b1-4)GlcNAc(b1-6)]GalNAc
# Procedure, shortened: as §1
# [11] = target: Neu5Ac(a2-6)GlcNAc(b1-4)GlcNAc(b1-4)GlcNAc
# Procedure, shortened: as §1
# [12] = target: Neu5Ac(a2-8)Neu5Ac(a2-3)[GalNAc(b1-4)]Gal(b1-4)Glc
# Procedure, shortened: as §1
# [13] = target: Neu5Ac(a2-8)Neu5Ac(a2-8)Neu5Ac(a2-3)[Gal(b1-3)GalNAc(b1-4)]Gal(b1-4)Glc
# Procedure, shortened: as §1
# [14] = target: Neu5Ac(a2-8)Neu5Ac(a2-8)Neu5Ac(a2-3)[GalNAc(b1-4)]Gal(b1-4)Glc
# Procedure, shortened: as §1
binder,measurement,setting,value
B1,glycan array binding signal (z-score),[1],5.09
same,glycan array binding signal (z-score),[2],5.69
same,glycan array binding signal (z-score),[3],-0.333
same,glycan array binding signal (z-score),[4],-0.327
same,glycan array binding signal (z-score),[5],-0.313
same,glycan array binding signal (z-score),[6],-0.218
same,glycan array binding signal (z-score),[7],-0.336
same,glycan array binding signal (z-score),[8],-0.285
same,glycan array binding signal (z-score),[9],-0.319
same,glycan array binding signal (z-score),[10],-0.251
same,glycan array binding signal (z-score),[11],-0.302
same,glycan array binding signal (z-score),[12],-0.29
same,glycan array binding signal (z-score),[13],-0.297
same,glycan array binding signal (z-score),[14],-0.284
